D2 PAM-1 = positively modulates the human D2 dopamine receptor allosterically | P14416 | HEK293 T-REx D2, calcium flux, EC20 dopamine potentiation | potentiation, % at 10 µM | actives 0.34% (n = 340,000);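 active = potentiation over 3 SD above the plate norm, cut at about 30% in these data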; also: 0% is about no effect
Target sequence (P14416 whole entry, looked up): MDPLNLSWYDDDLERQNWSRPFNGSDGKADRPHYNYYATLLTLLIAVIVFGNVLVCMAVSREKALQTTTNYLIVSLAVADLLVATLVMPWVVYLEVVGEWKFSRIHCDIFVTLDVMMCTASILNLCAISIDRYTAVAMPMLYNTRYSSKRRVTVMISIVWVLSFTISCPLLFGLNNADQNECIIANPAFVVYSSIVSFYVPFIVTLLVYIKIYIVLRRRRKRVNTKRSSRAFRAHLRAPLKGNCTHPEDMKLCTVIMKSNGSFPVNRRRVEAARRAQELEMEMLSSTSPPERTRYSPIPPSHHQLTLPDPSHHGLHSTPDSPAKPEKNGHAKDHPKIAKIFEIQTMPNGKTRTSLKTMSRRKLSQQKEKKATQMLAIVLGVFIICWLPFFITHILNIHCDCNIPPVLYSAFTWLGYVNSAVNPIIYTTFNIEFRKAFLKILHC
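Potentiation of an EC20 dopamine calcium response measured kinetically over 180 s, after a preceding 180 s compound-only read flagging agonists. Cells: inducible Hek293 Trex D2 line, 4000/well, cultured overnight at 30 C before dye loading.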
D2 PAM-2 = human D2 receptor positive allosteric modulation; P14416; DiscoveRx D2 beta-arrestin cells, luminescence, 90 min; 100% = 57 uM dopamine signal; potentiation, % (concentration not given with the values); actives 0.23% (n = 360,000); AID 624464; in the data active = potentiation above about 50%; inconclusive = mostly about 30% to 49%
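PathHunter beta-arrestin assay in DiscoveRx D2 cells. Compounds were added with an EC20 of dopamine (50 nM final) for 90 min at 37 deg C. Luminescence was read 1 h after detection reagent, with 57 uM dopamine as the EC100 control.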
D2 ag-1 = agonists of human D2 dopamine receptor (beta-arrestin). activation, % (test concentration not listed). DiscoveRx PathHunter D2 beta-arrestin, luminescence, 90 min; 100% = 57 uM dopamine signal. actives 0.084% (n = 360,000). P14416; in the data active = activation above about 40%; inconclusive = between about 15% and that limit
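DiscoveRx PathHunter D2 beta-arrestin cells (2,100/well) attached overnight, then compound-stimulated 90 min at 37 C in HBSS/10 mM HEPES/0.1% Tween-20 buffer; beta-galactosidase complementation read by luminescence after 1 h at ambient temperature. Dopamine 57 uM final (EC100) as control.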
D2 ag-2 = activates the human D2 dopamine receptor; P14416; HEK293 T-REx D2 cells, calcium flux agonist mode; activation, % at 2 µM; actives 0.53% (n = 340,000);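 active = activation over 3 SD above normal in the single-dose calcium agonist read, cut at about 30% in these data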; also: 0% is about no effect
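Calcium-flux readout, 1 cycle/sec over 180 s following compound pin transfer, in inducible HEK293 Trex D2 cells (force-coupled); dopamine controls included. Positive calcium responses during this window marked compounds as potential agonists.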
D2 antag = D2 dopamine receptor (human) antagonism | P14416 | HEK293 TREx D2 cells, calcium flux, dopamine EC80 | inhibition, % at 10 µM | actives 2% (n = 340,000); in the data active = inhibition above about 30%; inactive = below that, where a call was filed; also: 0% is about no effect
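HEK293 T-REx D2 cells, tet-induced, calcium dye no-wash. Cpd pintool add, 180 s kinetic, then EC80 DA, 180 s kinetic. Ca flux read.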
Starred values were filed as active, the others as inactive; u = inconclusive; x = no result given. An excerpt weighted towards active compounds, which were near 2.4% of everything screened.

SMILES	D2 PAM-1	D2 PAM-2	D2 ag-1	D2 ag-2	D2 antag
Cc1cccn2c(=O)cc(COc3ccc(NC(=O)c4cccc(F)c4)cc3)nc12	9	x	x	1	x
COc1cccc2cc(C(=O)NCc3ccc(Cl)cc3)c(=N)oc12	11	-2	-3	-2	106*
Cc1cc(NC(=O)CCCSc2nc(-c3ccco3)cc(C(F)(F)F)n2)n(-c2ccccc2)n1	33*	24	0	-1	2
Cc1ccc(NC(=O)CS(=O)CC(=O)N(C2CCCC2)C(C)C(=O)NC2CCCCC2)cc1 (stereo not drawn)	49*	-27	-1	0	2
CCCn1cnc2c(oc3ccccc32)c1=O	2	-3	-3	0	-3
CC1(C)CC(=O)C/C(=N/Nc2nc3ccccc3s2)C1	7	-3	-3	1	36*
CCN(CC)CCn1c(NCc2ccc3c(c2)OCO3)nc2ccccc21	-20	-10	-1	1	33*
CC(SCc1cc(=O)n2c([nH]c3ccccc32)c1C#N)C(=O)O (stereo not drawn)	-3	-8	0	1	2
Cc1ccc(C)c(NC(=O)c2cc(S(=O)(=O)N3CCCCCC3)ccc2F)c1	13	x	x	0	x
COc1ccc(N2CCN(S(=O)(=O)c3c(C)nc4scc(C)n4c3=O)CC2)cc1	-2	-6	-2	-1	-3
C/C(Cc1ccccc1)=N\NC(=O)CNC(=O)COc1ccccc1	0	1	0	0	25
CCOc1ccc(-n2c(SCC(=O)N3CCCCC3)nc3c([nH]c4ccccc43)c2=O)cc1	13	x	x	-1	x
CCCOc1ccc(-c2nonc2NC(=O)c2oc3ccc(C)cc3c2C)cc1OCCC	3	x	x	0	x
CC1CC(C)CN(CCCNC(=O)C2CCCN(c3ncnc4c3nc3n4CCCCC3)C2)C1 (stereo not drawn)	-15	-18	2	-1	34*
COc1cc(N)c(Cl)cc1C(=O)OCC(=O)c1cccs1	-13	-4	-4	1	33*
COc1ccccc1N1CCN(C(=O)CCS(=O)(=O)c2cc(Br)cc3c2N(C(=O)C2CC2)CC3)CC1	12	x	x	1	x
Cc1cccnc1NC(=O)c1ccc(Cl)c(S(=O)(=O)N2CCCCCC2)c1	-1	-14	1	0	56*
O=C(/C=C/c1ccc(N2CCC(c3ccccc3)=N2)cc1)c1ccccc1	-4	-14	-5	37*	33*
O=C(c1ccccc1)N1CCC(CC2CC(c3cccc(Br)c3)=NO2)(C(=O)NCC2CCCCC2)CC1 (stereo not drawn)	9	-13	0	1	31*
Nc1ccc2oc(CCc3ccccc3)nc2c1	2	u	-1	0	38*
CCCCN(CC)Cc1ccc(CNS(=O)(=O)c2cc3c(cc2Cl)NC(=O)CO3)o1	1	x	x	1	x
COC(=O)NC1(C(F)(F)F)C(=O)NC(C)=C1C(=O)OC (stereo not drawn)	39*	-10	0	1	-4
CCCN(CCC)C(=O)Cc1ccc(F)cc1	0	-2	-3	0	18
COc1ccc(/C=C/C(=O)c2ccc(Cl)s2)cc1O	-3	2	-5	1	37*
CC12CCC(=O)N1c1ccccc1C(=O)N2c1ccccc1 (stereo not drawn)	34*	-16	1	1	-21
SMILES	D2 PAM-1	D2 PAM-2	D2 ag-1	D2 ag-2	D2 antag
CC(=O)Nc1sc(N/N=C\c2ccco2)nc1-c1cccs1	-10	78*	u	1	9
COc1ccc(N2CC(NC(=O)CCc3ccccc3)CC2=O)cc1OC (stereo not drawn)	13	x	x	1	x
CCOC(=O)C1(CC2CC2)CCN(Cc2ccc3cccc(F)c3n2)CC1	-21	-10	2	0	65*
Cc1ccc2c(=O)cc(C(=O)Nc3nc4ccc(Cl)cc4s3)oc2c1C	11	x	x	-1	x
CC1CCCN(CC(O)COC(c2ccccc2)c2ccccc2)C1 (stereo not drawn)	-10	-10	-1	1	50*
N/C(Cc1ccc([N+](=O)[O-])cc1)=N\OC(=O)c1ccc2ccccc2c1	-2	143*	u	1	-5
CC1=C(C(=O)NCCN2CCN(C)CC2)C2(CCC(C)CC2)OC1=O (stereo not drawn)	23	-7	-1	0	61*
CCN(CC)CCN1C(=O)C(=O)/C(=C(/O)c2ccc(C)cc2)C1c1ccncc1 (stereo not drawn)	-4	x	x	-2	9
Cc1cccc(N2CCn3c2nc2c3c(=O)n(CCCc3ccccc3)c(=O)n2C)c1	1	x	x	1	x
CC(=O)Nc1ccc(S(=O)(=O)N2CCN(CC(=O)N3CCOCC3)CC2)cc1	-3	-13	-4	1	37*
COc1cccc(C(=O)O/N=C(\N)c2ccc(C)cc2)c1	13	u	0	-1	-12
C=CCc1ccccc1OCCSc1nc(-c2ccccc2F)nc2cc(=O)[nH]n12	7	x	x	1	x
CCOc1ccc(NC(=O)Nc2cc3c(cc2N2CCCCC2)n(C)c(=O)n3C)cc1	-1	x	x	0	x
CC1(c2ccccc2Cl)NC(=O)N(CC(=O)Nc2ccc(N3CCOCC3)cc2)C1=O (stereo not drawn)	x	0	0	x	x
Cc1ccc(-c2nc3sc(CCNC(=O)c4ccc(Br)o4)c(C)n3n2)cc1	-1	x	x	1	x
Cc1cc(O)c2c(C)c(CC(=O)N3CCN(C(=O)C4COc5ccccc5O4)CC3)c(=O)oc2c1 (stereo not drawn)	3	0	1	-2	0
COc1cccc(/C(O)=C2/C(=O)C(=O)N(c3ccccn3)C2c2ccc(OC)c(OC)c2)c1 (stereo not drawn)	-9	3	0	1	32*
O=C(/C=C/c1ccc2c(c1)OCO2)NCCSCc1c(Cl)cccc1Cl	7	1	1	-2	34*
Cc1ccc(NC(=O)CCCCCN2C(=O)c3ccccc3C2=O)nc1	6	-7	1	-1	4
Cc1cc(C(C)(C)C)cc(C)c1CC1=NCCN1	-30	-21	-1	23	50*
Cc1ccc(Oc2nc(-c3ccccc3)ncc2S(C)(=O)=O)cc1	9	7	-3	0	9
O=C(O)c1ccc(N=Cc2c(O)ccc3ccccc23)cc1	-15	3	6	39*	-5
O=C(CC(c1ccccc1)c1cc(Br)ccc1O)NCCCN1CCOCC1 (stereo not drawn)	-6	-7	-5	0	-2
O=C(CCCCCN1C(=O)c2ccccc2C1=O)Nc1ccc(F)cc1	-8	-20	1	0	34*
Cc1ccc(C)c(NC(=O)Cn2cc(S(=O)(=O)N3CCCC3)c(S(=O)(=O)N3CCCC3)c2)c1	0	x	x	x	x
Cc1cc(C)c2c(=O)[nH]c(SCC(=O)N(C)C)nc2n1	37*	-2	-3	0	-1
CSc1ccc(CN2CCC(CO)(CCOc3ccccc3)CC2)cc1	-18	-82	1	1	51*

Assay outcomes from PubChem BioAssay.
